An excerpt weighted towards active compounds, which were near 8% of everything screened.
KB-3-1 tox – KB-3-1 parental cell cytotoxicity; KB-3-1 viability, CellTiter-Glo ATP luminescence, 72 h; actives 1.4% (n = 400,000); Potency, µM (titrated, usually from 46.1 µM), hits mostly cytotoxic; note: % is set by controls: 0 for no effect and ±100 for the full control effect; nearly all actives have a fitted effect of over 60% in size
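Parental KB-3-1 adenocarcinoma cells in phenol-red-free DMEM with 10% FBS were pin-treated with compounds at several concentrations, incubated 72 h at 37 °C, and viability read by CellTiter-Glo luminescence; concentration-effect curves were fitted after normalization.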
HT1080 IDH1KD tx – kills HT-1080 cells with IDH1 knockdown. HT-1080 IDH1 knockdown viability, ATP luminescence, 48 h. Potency, µM (top dose mostly 46.1 µM), for inactives: at the highest dose activity, negative = toxicity, hits mostly cytotoxic. actives 2% (n = 360,000). AID 686971;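 note: 0% = DMSO wells and -100% = cell-free medium wells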
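Knockdown cells (IDH1KD HT-1080) received compounds 2 h after plating at 750 cells/well and were kept 48 h at 37 °C in 5% FBS RPMI. A CellTiter-Glo luminescence read gave % activity for curve fitting.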
HT1080NT lethal – kills 2HG-producing HT-1080-NT fibrosarcoma cells; actives 1.6% (n = 360,000); AID 686970; HT-1080-NT fibrosarcoma viability, CellTiter-Glo ATP luminescence, 48 h; Potency, µM (titrated, usually from 46.1 µM), for the others: at the highest dose activity, negative = less viability, most hits filed as cytotoxic;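 note: NT is the 2HG producing partner of a matched IDH1 knockdown line; 0% = DMSO-treated cells and -100% = media-only wells without cells; nearly all actives have a fitted effect of over 55% in size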
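HT-1080-NT fibrosarcoma cells (2HG-overproducing), 750 cells/well in RPMI with 5% FBS, dosed after 2 h and incubated 48 h at 37C. CellTiter-Glo luminescence normalized to DMSO and no-cell wells; concentration-response curves fitted and classed.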
MCF10A rereplic – inducers of DNA re-replication in MCF 10A breast cells | MCF 10A DNA re-replication, Hoechst nuclear intensity, 48 h | AID 624296 | actives 2.9% (n = 350,000) | Potency, µM (highest dose often 46.1 µM), without a hit: at the highest dose activity, positive = re-replication, usual class: activators; note: % of control where 0% means no effect; nearly all actives have a fitted effect of over 50% in size
KB-V1 MDR tox – KB-V1 MDR subline cytotoxicity | KB-V1 MDR cells viability, CellTiter-Glo, 72 h | Potency, µM (doses to about 46.1 µM), hits mostly cytotoxic | actives 3.4% (n = 400,000); note: % is set by controls: 0 for no effect and ±100 for the full control effect; nearly all actives have a fitted effect of over 60% in size
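Cytotoxicity via CellTiter-Glo luminescence after 72 h compound exposure at 37 degrees C. Cells: drug-selected KB-V1 line, DMEM phenol-red free plus 10% FBS. Compounds tested at multiple concentrations; normalized data fitted to concentration-effect curves.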
SW480 rereplic – inducers of DNA re-replication in SW480 colon cancer cells | actives 1.8% (n = 340,000) | Potency, µM (highest dose often 46.1 µM), for inactives: at the highest dose re-replication activation, hits mostly activators | SW480 DNA re-replication, Hoechst DNA content imaging, 48 h | AID 624297; note: % of control where 0% means no effect; nearly all actives have a fitted effect of over 55% in size
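Compounds, transferred as 23 nL by pin tool, were incubated with cells for 48 hr; DNA content per nucleus was then quantified by Hoechst staining and fluorescence plate imaging.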
An asterisk follows results filed as active; i = inactive; ? = inconclusive; . = no result shown; [ ] = remark or other dose. Calls come from the whole dose curve; as a rule, active = well fitted curve in the direction sought with a large enough effect; inconclusive = small, poorly fitted or top-dose-only effect, or another doubt; inactive = no such curve, though single readings can be large; an effect the other way counts as inactive or inconclusive. Potency is the fitted concentration of half-maximal effect.

SMILES | KB-3-1 tox | HT1080 IDH1KD tx | HT1080NT lethal | MCF10A rereplic | KB-V1 MDR tox | SW480 rereplic
O=C(CSc1ncccn1)N/N=C/c1cccs1 | i | 4% | 0% | 0.52µM* | i | ?
Cc1ccc(OCCCCn2cnc3ccccc32)c(C)c1 | i | -24% | -8% | 2% | ? | 0%
CC1CCN(C(c2ccc(F)cc2)c2sc3nc(-c4ccco4)nn3c2O)CC1 (stereo not drawn) | i | . | . | . | i | .
Cc1sc2nc(SCCN(C)C)n(-c3ccccc3)c(=O)c2c1-c1ccc(F)cc1 | i | -8% | -7% | ? | i | 18µM*
Cc1ccc(Nc2sc(C(=O)c3ccccc3)c(N)c2S(=O)(=O)c2ccccc2)cc1Cl | i | . | . | . | i | .
Cc1ccc(NC(=O)c2cc(S(=O)(=O)N3CCOCC3)ccc2F)c(C)c1 | i | -17% | 13% | 5% | 13µM* | -9%
NNc1nc(-c2ccccc2)cc(-c2ccccc2)n1 | ? | ? | -20% | 6% | i | -36%
C(=C\c1ccnc2ccccc12)/c1ccc(N2CCOCC2)cc1 | ? | . | . | . | i | .
O=C(N/N=C/c1ccccn1)c1ccc(Br)o1 | i | -28% | -22% | 19% | i | -5%
COc1ccccc1[C@@H]1C(c2cccc(C)c2)=NN(c2ccccc2)[C@H]1C(=O)N1CCOC1=O | i | -5% | 6% | ? | i | 15µM*
COc1ccc(-c2[nH]c(-c3cc(OC)c4c(c3)OCO4)nc2-c2ccccc2)cc1 | i | ? | ? | 13µM* | i | -4%
CCOc1ccc(/C=C/c2cc[n+](C)c3ccccc23)cc1OCC | ? | . | . | . | i | .
CC(=O)Nc1ccc(NC(=O)C2Cc3c(-c4ccc(Cl)cc4)ccnc3O2)cc1 (stereo not drawn) | i | -6% | ? | . | i | .
CC(=O)Nc1cc(C(=O)OC(C(=O)c2ccccc2)c2ccccc2)ccc1C (stereo not drawn) | i | -2% | -2% | 32% | 16µM* | -12%
COC(=O)c1cccnc1-n1c(=O)c2cccnc2n(Cc2ccc(Cl)cc2)c1=O | ? | -21% | -22% | 0% | 23µM* | 6%
CCOc1ccc(CCN2C(=S)N([C@@H](CC(C)C)CN3CCC[C@@H]3CN3C(=S)NC[C@@H]3CC(C)C)C[C@@H]2Cc2ccc(O)cc2)cc1 | ? | 16µM* | 23µM* | . | i | .
O=C(Nc1nc2cc3c(cc2s1)OCCO3)c1ccc([N+](=O)[O-])o1 | 3.3µM* | ? | ? | 5.2µM* | ? | 1.5µM*
CC1=CCC2CC1C2(C)C (stereo not drawn) | . | . | . | 4% | . | -5%
Cc1ccc(OCC(=O)Nc2nonc2-c2ccc(Br)cc2)cc1C | i | . | . | . | i | .
CC(=O)N(C)c1cc([N+](=O)[O-])ccc1OCc1ccccc1 | i | -4% | 0% | 20% | 21µM* | -2%
CC(C)OC(=O)C(=O)NNc1ccccc1 | ? | 9.2µM* | 7.3µM* | 10µM* | i | 3%
Cc1cc2nc(-c3cccc(Cl)c3)c(Cc3cccc(Cl)c3)n2c(C)c1Br | ? | 2% | 6% | . | i | .
COc1cccc(NS(=O)(=O)c2ccc3c(c2)n(C)c(=O)n3C)c1 | ? | . | . | . | i | .
N#CC1=C(N)OC2=C(CC/C2=C\c2ccccc2Cl)C1c1ccccc1Cl (stereo not drawn) | i | 4% | 1% | ? | ? | ?
CC(C)c1ccc(CN2CCC(n3nccc3NC(=O)C3CCCC3)CC2)cc1 | i | -20% | -28% | . | 5.2µM* | .
SMILES | KB-3-1 tox | HT1080 IDH1KD tx | HT1080NT lethal | MCF10A rereplic | KB-V1 MDR tox | SW480 rereplic
CC(CCc1ccccc1)NC(=O)COC(=O)c1cc(NS(=O)(=O)c2ccc(Cl)c([N+](=O)[O-])c2)ccc1O (stereo not drawn) | i | ? | ? | 6.5µM* | ? | 11%
O=C(O)c1cccc([N+](=O)[O-])c1C(=O)Nc1nc2ccccc2s1 | i | -4% | -1% | -1% | i | 6%
Cc1ccccc1C(=O)N1CCC(N2CCN(Cc3ccc(F)cc3)C(=O)C2=O)CC1 | i | . | . | . | i | .
O=C(c1ccc(Br)cc1)c1cc([N+](=O)[O-])ccc1N1CCCCC1 | 1µM* | 2.1µM* | 1.8µM* | ? | ? | ?
COCCNC(=O)C1(C)Cc2c(-c3cccc(C(F)(F)F)c3)ccnc2O1 (stereo not drawn) | ? | 21µM* | ? | . | i | .
COc1ccc(C(=O)C[n+]2cccc3cccc(O)c32)cc1 | i | . | . | . | i | .
N#C/C(=C/c1ccc(O)c([N+](=O)[O-])c1)C(=O)Nc1ccccc1 | 18µM* | 8.2µM* | ? | 4.6µM* | ? | 6.5µM*
CC(C)N1CCC(N2CCN(Cc3ccc(-c4ccc(Cl)cc4)o3)CC2CCO)CC1 (stereo not drawn) | ? | 21µM* | 16µM* | 62% | i | ?
Cc1ccc(S(=O)(=O)N2CCN(c3ncccn3)CC2)c(C)c1 | i | -3% | -3% | -6% | i | -43%
CCc1c(C)sc(NC(=O)c2cc(-c3ccc(OC)cc3)on2)c1C#N | i | . | . | . | ? | .
CC(C)(C)c1cc(NC(=O)c2ccc(OC3CCCC3)cc2)no1 | ? | ? | -24% | 15% | 16µM* | -1%
CCc1nc2ccc(C(=O)NC3CCN(C)CC3)cn2c1N(C)CCC(C)C | i | ? | 16µM* | . | i | .
CCc1cccc(C)c1NC(=O)c1nc2ccccc2nc1N1CCCCC1 | i | . | . | . | i | .
CCOc1ccc(Cc2nccc3cc(OCC)c(OCC)cc23)cc1OCC | . | . | . | 1%[20.6 µM] | . | -2%[20.6 µM]
N#CCC1c2ccccc2CCN1C(=O)Nc1cccc(C(F)(F)F)c1 (stereo not drawn) | ? | ? | 13µM* | -4% | i | 1%
Cc1ccc(S(=O)(=O)c2c(C)nn(C(C)(C)C)c2OC(=O)c2cccs2)cc1 | i | 26µM* | 23µM* | 18µM* | i | -5%
O=C(Nc1ccc(Nc2ccccc2)cc1)c1ccc(Br)o1 | ? | ? | -1% | 20% | 13µM* | 3%
COC(=O)c1c(NC(=O)/C=C/c2ccc3c(c2)OCO3)sc(C)c1C | i | -3% | -18% | ? | i | -5%
CC(=O)N(c1ccccc1)C1CCCC1 | i | 0% | 1% | 1% | i | -13%
O=C1CCCC2=C1C(c1ccc(Cl)cc1)N=C(Nc1nc3ccccc3o1)N2 (stereo not drawn) | i | . | . | . | i | .
